From PubChem
A selection: hits, their analogues and other compounds. The true share with any hit is near 19%.
DT40 TDP1 no CPT = qHTS for Inhibitors of human tyrosyl-DNA phosphodiesterase 1 (TDP1): qHTS in cells in absence of CPT; DT40 Tdp1-/- hTDP1 cells, no CPT, ATP luminescence, 48 h; Potency, µM (top dose mostly 46.2 µM), for the others: top-dose activity change, negative = growth inhibition, actives largely listed as inhibitors; 420,000 compounds, 15% hits; AID 686978, 2013; further: nearly all actives have a fitted effect of over 55% in size
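A cellular qHTS used chicken DT40 cells lacking endogenous Tdp1 but carrying stably transfected human TDP1. Compounds were applied without camptothecin, and cell growth kinetics were judged by ATP-dependent luminescence after ≥48 hr.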
Gal4-VP16 FLuc = VP16 counterscreen qHTS for inhibitors of ROR gamma transcriptional activity; Drosophila S2 Gal4-VP16 UAS-luciferase, luminescence, 20 h; Potency, µM (titrated, usually from 53.6 µM), for inactives: at the highest dose activity, negative = inhibition, most hits filed as inhibitors; 310,000 compounds, 3.5% hits;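 further: Gal4-VP16 expression switched on by copper sulfate through the metallothionein promoter; nearly all actives have a fitted effect of over 50% in size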
DT40 TDP1 CPT = qHTS for Inhibitors of human tyrosyl-DNA phosphodiesterase 1 (TDP1): qHTS in cells in presence of CPT; 420,000 compounds, 12% hits; AID 686979, 2013; chicken DT40 Tdp1-/-;hTDP1 cells + 20 nM CPT, ATP luminescence, 48 h; Potency, µM (top dose mostly 46.2 µM), without a hit: at the highest dose activity change, negative = growth inhibition, actives largely listed as inhibitors; further: nearly all actives have a fitted effect of over 55% in size
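Chicken DT40 Tdp1-/- cells complemented with human TDP1, 400 cells/well, exposed to compounds plus 20 nM camptothecin for at least 48 h at 37 C; viability read as ATP content by CellTiter-Glo luminescence.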
TDP1 block = qHTS Assay for Inhibitors of Tyrosyl-DNA Phosphodiesterase (TDP1) | recombinant TDP1, AlphaScreen DNA substrate cleavage | 350,000 compounds, 0.28% hits | Potency, µM (series often up to 130 µM), for inactives: top-dose activity change, negative = inhibition, actives largely listed as inhibitors | AID 485290, 2010 | Tyrosyl-DNA phosphodiesterase 1 (Homo sapiens), Q9NUW8; further: nearly all actives have a fitted effect of over 40% in size
Target sequence (Q9NUW8 whole entry, looked up): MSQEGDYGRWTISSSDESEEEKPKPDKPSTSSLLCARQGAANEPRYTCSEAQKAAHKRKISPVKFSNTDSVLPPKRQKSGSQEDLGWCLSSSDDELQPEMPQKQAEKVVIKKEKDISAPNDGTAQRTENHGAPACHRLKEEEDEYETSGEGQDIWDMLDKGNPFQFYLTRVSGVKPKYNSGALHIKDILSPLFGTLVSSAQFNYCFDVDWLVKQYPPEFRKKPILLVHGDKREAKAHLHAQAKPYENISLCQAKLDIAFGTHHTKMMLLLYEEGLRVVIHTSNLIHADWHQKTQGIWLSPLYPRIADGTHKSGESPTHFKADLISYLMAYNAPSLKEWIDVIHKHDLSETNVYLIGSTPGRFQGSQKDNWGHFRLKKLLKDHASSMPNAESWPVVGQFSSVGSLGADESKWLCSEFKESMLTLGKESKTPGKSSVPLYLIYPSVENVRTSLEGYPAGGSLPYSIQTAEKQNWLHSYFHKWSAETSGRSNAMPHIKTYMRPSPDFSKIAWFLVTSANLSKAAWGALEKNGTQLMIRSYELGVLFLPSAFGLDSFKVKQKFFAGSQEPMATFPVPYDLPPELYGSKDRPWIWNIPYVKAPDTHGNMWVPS
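AlphaScreen read-out: signal falls as enzyme removes the 3' tyrosine-FITC from a 5'-biotinylated DNA oligo (15 nM, 5 min, RT). Enzyme was E. coli-made recombinant Tdp1 at 1 nM, exposed to compound for 15 min beforehand; beads 10 ug/ml, 10 min.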
RORgamma inh = qHTS for inhibitors of ROR gamma transcriptional activity. Nuclear receptor ROR-gamma (Mus musculus), P51450. Drosophila S2 Gal4-RORgamma UAS-luciferase reporter, 20 h. Potency, µM (titrated, usually from 53.6 µM), for the others: at the highest dose activity change, negative = inhibition, usual class: inhibitors. 310,000 compounds, 5.4% hits. AID 2551, 2010; further: nearly all actives have a fitted effect of over 60% in size
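In this cell-based reporter format, copper sulfate (700 uM final) drives Gal4–ROR gamma fusion expression from a metallothionein promoter in Drosophila Schneider cells; compounds preincubated 1 hr, reporter read after 20 hr at ambient temperature.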
Active calls of the source: *; ? = inconclusive; nt = no result shown; [ ] = remark or other dose. The call rests on the fitted dose curve; in most records, active means well fitted curve in the direction sought with a large enough effect; inconclusive means small, poorly fitted or top-dose-only effect, or another doubt; inactive means no such curve, though single readings can be large; an effect the other way counts as inactive or inconclusive. On the % scale 0 is the no-effect control and ±100 the full control effect; potency means the concentration at half of the fitted maximal effect.

SMILES | DT40 TDP1 no CPT | Gal4-VP16 FLuc | DT40 TDP1 CPT | TDP1 block | RORgamma inh
CC1=C(c2ccc(Cl)cc2)S(=O)(=O)N=C1N1CCN(c2cccc(C(F)(F)F)c2)CC1 | 21µM* | nt | 8.2µM* | 9% | nt
CCOCc1nnc(NC(=O)C2CCN(C(=O)C3CC(=O)N(c4ccc(C)cc4)C3)CC2)s1 (stereo not given) | -13% | 1% | -1% | nt | 4%
CCc1nc2ccc(C(=O)Nc3cccc(OCC(=O)N(C)C)c3)cn2c1N(C)Cc1ccc(OC)cc1 | 18µM* | nt | 23µM* | nt | nt
COc1ccc(Nc2nnc(SCC3CCCCO3)s2)cc1 (stereo not given) | -3% | 7% | -1% | 6% | 25%
S=C1NCN(Cc2ccco2)CN1c1ccccc1 | 9% | -5% | 5% | 0% | ?
OC1(c2cccc(C(F)(F)F)c2)CCN(Cc2nnnn2Cc2ccccc2)CC1 | ? | -10% | ? | 2% | 2%
CC1CCCN(C(=S)Nc2ccc(F)cc2)C1 (stereo not given) | -12% | 1%[10 µM] | 16% | -3% | 8.9µM*
O=C(O)CCC(=O)NNc1nc(-c2ccccc2)c2cc(Cl)ccc2n1 | 1% | -12% | 5% | nt | 1%
CCN(CC)S(=O)(=O)c1ccc(Cl)c(C(=O)Nc2cc(C)nn2-c2ccccc2)c1 | ? | -24% | 18µM* | 4% | 17%
CC(=O)c1cccc(NC(=O)CSc2nnc3ccc(-c4ccc(F)cc4)nn23)c1 | -9% | nt | 14% | -3% | nt
O=[N+]([O-])c1ccc2nc(-c3ccc(Cl)cc3)n(OCc3ccccc3)c2c1 | ? | ? | -12% | 2% | 24%
COc1ccc2[nH]c(-c3ccccc3)cc2c1 | 0% | -4% | 8% | 10% | 14%
Cc1c(NC(=O)/C(C#N)=C/c2ccc(-c3cccc(Cl)c3)o2)c(=O)n(-c2ccccc2)n1C | 21µM* | -15% | ? | 4% | 15%
Cc1cccnc1NC(=O)c1ccccc1NC(=O)C(C)(C)C | 18% | 26% | -15% | 5% | -2%
CCOC(=O)N1CCC2(CC1)C(C#N)=C(N)Oc1c2sc2nc(C)cc(C)c12 | 16µM* | ? | ? | -2% | 8.9µM*
COc1ccc(OC)c(NC(=O)CSc2ccc(-c3sc(C)nc3C)nn2)c1 | 13µM* | nt | 15µM* | 10% | nt
Cc1ccc(SCCCn2cnc3ccccc3c2=O)cc1 | ? | 3% | ? | -2% | 45%
Cc1ccc(C)c(COC(=O)c2cc([N+](=O)[O-])ccc2N2CCOCC2)c1 | ? | nt | ? | 0% | nt
Cc1cc2c(cc1C)NC(CC(=O)Nc1cccc(Cl)c1)C(=O)N2 (stereo not given) | ? | nt | 16µM* | 0%[12.3 µM] | nt
O=C(NCc1cccnc1)c1ccc(NS(=O)(=O)c2ccccc2)cc1 | -24% | -11% | -17% | 3.5µM* | -12%
NC(=O)c1sc2nc3c(cc2c1N)CCC3 | -24% | 4% | -16% | 2% | -4%
CCN1CNC(=S)N(C(C)c2ccccc2)C1 (stereo not given) | -22% | 13µM* | -20% | 1% | 10µM*
CNc1ccccc1C(=O)OCC(=O)c1ccccc1 | -3% | 9%[10 µM] | -20% | -2%[21 µM] | 12%[10 µM]
CCNc1nc(NCC)nc(OCCOC(=O)c2ccccc2)n1 | -12% | ? | -14% | 3% | 0%[10 µM]
OC1(c2cccnc2)CCN(Cc2ccc3c(c2)CN(Cc2ccc(F)c(F)c2)CCO3)CC1 | 12µM* | nt | -6%[9.04 µM] | nt | nt
SMILES | DT40 TDP1 no CPT | Gal4-VP16 FLuc | DT40 TDP1 CPT | TDP1 block | RORgamma inh
COc1ccc(/C(N)=N/OC(=O)c2ccc3c(c2)OCO3)cc1OC | ? | -16% | 21µM* | 2% | 0%
CC1(C)CO[C@H](CC(=O)O)CN1 | -13% | -3% | -5% | 8%[56.1 µM] | 1%
CN(C)c1ccc(/C=C/c2sc3ccccc3[n+]2Cc2ccccc2)cc1 | 0.1µM* | nt | 0.11µM* | nt | nt
COc1ccc(NC(=O)c2nc[nH]c2C(=O)NCc2ccccc2)cc1 | ? | nt | ? | 1% | nt
O=C(NCc1cccc(C(F)(F)F)c1)c1cccc2c1C(=O)c1ccc(N3CCC(Cc4ccccc4)CC3)cc1S2(=O)=O | 7.3µM* | nt | ? | 0% | nt
COc1ccc(C(=O)CSc2nccn2C)cc1 | -14% | 1% | -11% | 12% | 3%
CCc1ccc(NC(=O)Cn2c(=O)c3cccn3c3ccccc32)cc1 | 4.1µM* | -19% | 16µM* | 4% | -40%
Cc1cc(C)c2c(=O)c(C#N)coc2c1 | 2% | -9% | 8% | nt | -2%
Nn1c(COc2ccc(Cl)cc2)nc2ccccc2c1=O | ? | -26% | ? | -1% | ?
c1ccc(C2[C@H]3CN(CC4CCCCC4)[C@H](c4ccccc4)C34CC2(c2cccnc2)C4)cc1 (stereo not given in full) | 18µM* | -4% | 23µM* | 9% | -28%
COC(=O)Cc1c(C)c2ccc(OCC(C)=O)c(C)c2oc1=O | ? | -18% | -27% | 9% | -1%
CCCCN1C(=O)C(CC(=O)NCc2ccco2)CC(C(=O)N2CCCCCC2)=C1C (stereo not given) | -18% | nt | 2% | nt | nt
C/C(=N\Nc1cc(N2CCOCC2)ncn1)c1cccc([N+](=O)[O-])c1 | 16µM* | 2% | ? | -1% | -7%
COc1ccc(C(=O)COc2cccc(NC(=O)c3ccco3)c2)cc1 | 18µM* | 1% | ? | -8% | ?
CCOc1ccc(-n2c(CC)nc3c(cnn3-c3ccc(Cl)cc3)c2=O)cc1 | 15µM* | nt | 16µM* | 0% | nt
CSc1n[nH]c2nc3c(c(=O)n12)C1(CCCC1)Cc1ccccc1-3 | ? | 2% | -26% | 5% | -19%
O=C1c2ccccc2C(=O)C1Cc1cccc2ccccc12 | -27% | 0% | 14µM* | -1% | 42%
COc1ccc(S(=O)(=O)N2CCC(C(=O)Nc3ccccc3N3CCCC3)CC2)cc1OC | -5% | -5% | ? | 6%[56.1 µM] | ?
N#CC1(NC(=O)COC(=O)CNC(=O)c2sc3ccccc3c2Cl)CCCCC1 | -4% | nt | 4% | 3% | nt
COc1cc2c(C(=O)N3CCN(C)CC3)c(C)oc2cc1Br | -13% | 1% | 0% | 2% | -21%
